Drawing on PubChem BioAssay (NCI), this text covers growth inhibition for 16 compounds.

This is part of a sample that, as a whole, favours compounds with a hit. Of some 79,000 tested, about 15% had one in any assay. The source made the active and inactive calls. No stated cut-off is given here; in the data, active means growth inhibition above about 70%; inactive means the rest.

The nature of the experiment: NCI Yeast Anticancer Drug Screen. Data for the mlh1 rad18 strain (AID 175). The following applies: S. cerevisiae mlh1 rad18 strain growth inhibition; at 50.0 µM; hits give high values. Put shortly:
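Steps: expose repair-defective yeast to compound; measure growth; express inhibition against vehicle-treated controls.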
Turning to `CCOC(=O)C1CC(O)c2ccc(Cl)cc2N1` (stereo unspecified), the growth inhibition is 6.15% (inactive).

For the compound `C1=C(c2ccccc2)OC(c2ccccc2)=C(c2ccccc2)[P+]1(c1ccccc1)c1ccccc1`, the growth inhibition was 99.5% (active).

Take `COc1ccc(N(N=Nc2ccccc2)C(C)=O)cc1`: the growth inhibition is 11.9% (inactive). With `CCOC(=O)c1nnn(Cc2ccccc2)c1N`, the growth inhibition is -9.35% (inactive).

For `CCCc1nc(N)nc(C(=O)Nc2cccc(C(F)(F)F)c2)c1CC`, the growth inhibition is -8.25% (inactive). Turning to `CCOc1ccccc1NCN1C(=O)c2ccccc2C1=O`, the growth inhibition is -20.1% (inactive). For `COc1cc(C2c3cc4c(cc3OC(N3CCNCC3)C2C)OCO4)cc(OC)c1OC` (stereo unspecified), the growth inhibition was -27.5% (inactive).

Regarding `C=C(CCCCCCCCC)CC(=O)SCCNC(=O)CCNC(=O)C(O)C(C)(C)COP(=O)(O)OP(=O)(O)OCC1OC(n2cnc3c(N)ncnc32)C(O)C1OP(=O)(O)O` (stereo unspecified), the growth inhibition was 0.4% (inactive). For the compound `CSc1ccc(C(=C=C=C(c2ccc(SC)s2)c2ccc(SC)s2)c2ccc(SC)s2)s1`, the growth inhibition was -2.1% (inactive). `COC1=C(OC)C(=O)C(Sc2ccc3ccccc3c2)=C(Cl)C1=O`: the growth inhibition was 91.1% (active). As to `CCOC(=O)NC(N)=O`, the growth inhibition is 6.85% (inactive).

Turning to `CC(=O)N1Cc2c(N)ncnc2C1C` (stereo unspecified), the growth inhibition was -12.2% (inactive). Under `CCC(=O)Oc1ccc(OCc2ccccc2)cc1` stands -25.9% (inactive); under `O=C(O)c1cccc(Br)c1`, -5.5% (inactive). In the case of `CCOC(=N)c1ccc(C(=N)OCC)cc1`, the growth inhibition was -41.7% (inactive). As to `O=P(O)(O)OC1C(OP(=O)(O)O)C(OP(=O)(O)O)C(OP(=O)(O)O)C(OP(=O)(O)O)C1OP(=O)(O)O.[Cu+2]` (stereo unspecified), the growth inhibition was -19.4% (inactive).
